In all, about 110,000 compounds went through this assay and about 20 (0.02%) were called active. Roughly 2% stayed inconclusive and do not appear here. The call rests on the fitted dose curve; in most records, active means well fitted activation curve with a large enough effect; inconclusive means small, poorly fitted or top-dose-only effect; inactive means no such curve, though single readings can be large or run the other way. What follows is part of a selection rich in actives, with near analogues and random picks from the rest.
Experiment: qHTS Assay for Compounds that Induce Erasure of Genomic Imprints;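 further: 0% = negative control wells on the plate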
Conditions: mouse ES Peg3-LacZ reporter, beta-gal luminescence, 40 h; series mostly up to 10.9 µM; activity change, positive = activation: at the top concentration
Text: qHTS Assay for Compounds that Induce Erasure of Genomic Imprints NIH Chemical Genomics Center [NCGC] NIH Molecular Libraries Screening Centers Network [MLSCN] Assay Submitter (PI): JEFFRIES, SEAN, NCGC, University of Cambridge NCGC Peg3 Imprinting Assay Overview Genomic imprinting is the epigenetic process whereby genes are expressed in a parent of origin fashion. […] Unlike some forms of epigenetic silencing that can be overcome by overexpression of transcription factors, genomic imprinting stably represses the expression of one allele despite potentially high levels of expression from the other allele. […] During mouse embryonic day 11.5 imprints are erased in PGCs so that sex specific imprints can be reestablished during gametogenesis. Embryonic germ (EG) cells can be derived from developing PGCs at embryonic day 11.5 and these cells often lack genomic imprints. […] Embryonic stem (ES) cells are a cell type similar to EG cells in phenotype and transcriptional profile, yet ES cells maintain genomic imprints. This similarity between ES and EG cells prompted us to use ES cells to look for factors which could induce imprint erasure. To investigate the stability of genomic imprinting, ES cells were derived from mice with an insertion of a LacZ-Neomycin reporter construct in the Peg3 locus. Peg3 is an imprinted locus where gene expression is restricted to the paternal allele. […] Using LacZ expression we are able to monitor the state of the Peg3 imprint. In order to dissect the mechanisms involved in imprint erasure using a forward chemical genetics approach we developed a cell based phenotype assay using an endogenous silence imprinted locus. This assay utilizes maternally inherited Peg3LacZ-Neo ES cells by monitoring the LacZ expression from the normally silent Peg3 allele. To facilitate screening, high-density feeder-free ES cell culture has been optimized so that ES cells can be grown in 1536 for over four days without feeding or washes. The assay uses a luminescence based read out for LacZ activity and is a homogenous assay optimal for HTS.
NCGC Peg3 Imprinting Assay Protocol Summary ES cell lines were derived from blastocysts taken from Peg3LacZ-Neo x129 matings. Lines were sexed and genotyped for the Peg3LacZ-Neo allele. Female cells carrying the reporter allele were used in this study. Cells were derived on a layer of mouse embryonic fibroblasts and passaged multiple times before switching to feeder free culture. Cells were maintained feeder free on gelatin coated dishes in DMEM/F12 media supplemented with 15% FBS, 2mM L-glutamine, 100 units/ml penicillin, 100ug/ml streptomycin, 0.1mM MEM nonessential amino acids, 1mM sodium pyruvate, 0.1% sodium bicarbonate, 0.1mM 2-Mercaptoethanol, and 400 units/ml leukemia inhibitory factor (LIF) at 37C with 5% CO2. The assay was performed in 1536-well format. A single luminescence read was taken at the end of the assay and the data was normalized by plate to internal negative controls. Maximum efficacy and AC50 values were calculated from dose-response data using the standard Hill equation. 1536 well plates were filled with 0.5ul of 0.1% gelatin per well, spun down and incubated for at least 30 min at 37C. The ES cells were then trypsini Peg3 1536-well assay protocol: (1)Plate 0.5ul/well 0.1% gelatin in white tissue culture treated 1536-well plates, spin and incubate at 37C for at least 30 min. (2)Add 5ul/well (300 cells) of ES cell suspension from freshly trypsinized cells and incubate at 37C, 5% CO2 for 40 hours. (3)Add 5ul/well of freshly prepared BetaGlo solution and incubate at room temperature for 5 minutes. (4)Read luminescence on the ViewLux plate reader. Keywords Genomic Imprinting, Germ Cells, Embryonic Stem Cell, DNA Methylation, Peg3, qHTS, NIH roadmap, NCGC

Activity change, positive = activation, inactive:
O=C(CSc1nc(Nc2ccc(F)c(F)c2)c2ccccc2n1)c1ccc(Cl)cc1 -13%
COc1ccc(OCc2ccc(-c3nc(C#N)c(N4CCN(c5ccccc5)CC4)o3)o2)cc1 -12.1%
Cc1nn(-c2ccc(F)cc2)c(-n2cccc2)c1C(=O)N1CCN(c2ccccc2)CC1 -3.32%
Cc1cccc(C(=O)N2c3nc(-c4ccco4)nn3C3(CCCCC3)[C@@H]3CCCC[C@@H]32)c1 -2.39%
Cc1ccc(C)c(NC(=O)CSC2=Nc3ccccc3N=C(c3ccc(F)cc3)C2)c1 -7.52%
CCOC(=O)c1ccc(NC(=O)CC2C(=O)N(c3ccccc3)C(=O)N2Cc2cccs2)cc1 (centres undefined) 7.18%
Cc1ccc(S(=O)(=O)N2CCC(Oc3ccc(-n4cnnn4)cc3)CC2)cc1 -8.14%
CN1c2ccc(Cl)cc2-c2nc(SCC(=O)Nc3cc(F)ccc3F)ncc2S1(=O)=O -6.64%
O=C(Nc1ccc(F)cc1F)c1cnn(-c2ccc(F)cc2)c1-n1cccc1 4.84%
CC1CCC(N2CC(=O)N(CCC3=CCCCC3)C(c3ccc(F)cc3)C2=O)CC1 (centres undefined) -12.5%
Cn1cc(S(=O)(=O)N2CCCCCC2)cc1C(=O)N1CCN(c2ccc(F)cc2)CC1 -9.82%
CCc1ccc(NC(=O)c2sc3nc4c(cc3c2N)CN(CC)CC4)cc1 -5.27%
COc1ccc(CNc2nc(-c3ccc(Cl)cc3)nn2S(=O)(=O)c2ccc(C)cc2)cc1 -11.7%
CC1CN(C(=O)N2CCC(C(=O)NCc3cccs3)CC2)c2ccccc2O1 (centres undefined) -8.54%
Cc1ccc(CN(C(=O)c2ccccc2[N+](=O)[O-])c2ccccn2)cc1 -12.4%
COc1cc(NC(=O)CCNC(=O)Cn2ccc3ccccc3c2=O)cc(OC)c1OC -5.74%
CCOc1ccc(CCNC(=O)Cn2nc(CC)n3c(cc4sc(CC)cc43)c2=O)cc1OCC 4.59%
COc1ccc(C(=O)Nc2cccc(C(=O)OCc3cc(=O)n4c5c(sc4n3)CCCC5)c2)cc1 -92.1%
CCc1nnc(SCc2c(F)cccc2Cl)c2cc3sccc3n12 4.75%
Cc1ccc(F)cc1NC(=O)CCSc1nc(-c2ccco2)cc(C(F)(F)F)n1 5.17%
COc1ccc(Cl)cc1-n1c(CCC(=O)O)ccc1-c1ccc(C)cc1 4.72%
Cc1csc2nc(COC(=O)c3ccc(NC(=O)COc4ccccc4F)cc3)cc(=O)n12 -15.4%
O=c1cc(COc2cccc(C(F)(F)F)c2)nc2sc3c(n12)CCCC3 20.1%
COCCCNC(=O)c1ccc(NC(=O)c2nsc3ccccc23)cc1 2.98%
COc1ccccc1CNS(=O)(=O)c1cc(Br)cc2c1N(C(C)=O)C(C)C2 (centres undefined) -8.34%
Cc1cc(NS(=O)(=O)c2ccc(NC(=O)c3ccccc3C)cc2)nc(C)n1 20.1%
CC1=C(C(=O)Nc2ccccc2Cl)C(c2cccs2)n2ncnc2N1 (centres undefined) -9.9%
COc1ccc(C(=O)c2oc3ccccc3c2NC(=O)COc2cccc(C)c2)cc1 -16.2%
CCc1ccccc1NC(=O)Cn1c(=O)n(CC2CCC(C(=O)NCCc3ccccc3)CC2)c(=O)c2ccccc21 (centres undefined) -9.17%
CCOCCCn1c(SCC(=O)Nc2ccc(CC)cc2)nc2ccccc2c1=O -2.25%
Cc1ccc(SCC(=O)Nc2ccc3oc(-c4ccccc4C)nc3c2)cc1 -13.5%
CC(=O)Nc1ccc(S(=O)(=O)NCC2CCC(C(=O)NCCc3ccccc3)CC2)cc1 (centres undefined) -11%
CCOc1ccc(CCNC(=O)C2=C(C)C(=O)OC23CCC(C)CC3)cc1OCC (centres undefined) 7.79%
O=C1CC(c2ccc(F)cc2F)c2cc3c(cc2N1)OCO3 (centres undefined) -10.5%
COc1ccc(N(CC(=O)NCCc2ccc(Cl)cc2)S(=O)(=O)c2c(C)nn(C)c2C)cc1 15.7%
CCCC(=O)Nc1cc2nn(-c3ccccc3)nc2cc1C -25.6%
CCOC(=O)N1CCC(NC(=O)c2cnn(-c3cccc(C)c3)c2C2CCN(C(=O)OC(C)(C)C)CC2)CC1 -7.69%
Cc1nnc(C)n1-c1ccc(C(=O)Nc2cccc(Br)c2)cc1 -11.1%
CCOc1ccc(N(CC)S(=O)(=O)N2CCCC(C(=O)Nc3ccc(C(C)=O)cc3)C2)cc1 (centres undefined) -20.5%
Cc1ccc(CN2C(=O)SC(Nc3ccccc3)C2=O)cc1 (centres undefined) 3.26%
Fc1ccc(CSc2nc(NCc3ccccc3)c3ccccc3n2)cc1 -6.21%
Cc1ccccc1CNC(=O)CCc1cn(Cc2ccccc2C)c2ccccc12 -11.9%
CCCC(=O)Nc1ccc(NC(=O)c2sc3ccccc3c2Cl)cc1 -17.3%
CC(=O)Nc1cccc(NC(=O)CSc2nccn2Cc2ccc3c(c2)OCO3)c1 -8.32%
CCOc1ccc(CNC(=O)C2CCCN(c3nnc(C)c4c(C)n(-c5ccccc5)nc34)C2)cc1 (centres undefined) -17.4%
CCC(=O)Nc1cccc(-c2nc3cc(C)ccc3o2)c1 -34%
Cc1ccc(C(=O)NCCSc2c(C)[nH]c3ccccc23)cc1C -7.06%
COc1ccc(CNC(=O)c2cc3c(=O)[nH]c4ccccc4c3s2)cc1 14.7%
Cc1ccc(OCC(=O)Nc2ccc(Cl)c(-c3nc4ccccc4[nH]3)c2)cc1C -9.61%
O=C(CSc1nc(=O)n(Cc2cccnc2)c2c1CCC2)Nc1ccc(F)cc1F 19.5%
O=C(Nc1ccc2nc(SCCOc3ccccc3)sc2c1)c1ccco1 -16.3%
CCOc1ccc(C2C(=O)N(C3CCCCC3)CC(=O)N2CCC2=CCCCC2)cc1OC (centres undefined) 6.2%
COC(=O)CN1C(=O)CSc2ccc(S(=O)(=O)Nc3cc(C)ccc3C)cc21 2.15%
CCOC(=O)c1ccc(NC(=O)Cn2c(=O)n(-c3ccc(C)cc3)c(=O)c3c2cnn3C)cc1 -10.8%
CCc1cnc2c(c1SCC(=O)N1CCC(C)CC1)c(=O)n(C)c(=O)n2C 9.05%
COc1ccc(CNC(=O)CSCc2nc(-c3ccccc3F)oc2C)cc1 -11%
CCc1nonc1NC(=O)c1oc2ccc(Cl)cc2c1C -14.9%
Cc1c(CNC2CCCCC2)c(C(=O)O)c(C)n1Cc1cccc(Cl)c1 -11%
Cc1ccc(-n2nc(CO)c(C(=O)NCCc3ccccc3)n2)cc1 -11.8%
C[C@@]12CCC(=O)C=C1CC[C@H]1C2[C@@H](O)C[C@]2(C)[C@@H]1CC[C@@]2(O)C(=O)COC(=O)C1CCCC1 (some centres undefined) -4.6%
Cc1c(NC(=O)C(C)(C)C)cccc1-c1nc2ccccc2s1 -11.3%
CCc1ccc(NC(=O)c2cc3c(=O)n(Cc4cccnc4)ccc3nc2C)cc1 -7.76%
Cc1ccccc1NC(=O)Cn1c(=O)n(CCCCC(=O)NCc2ccccc2Cl)c(=O)c2ccccc21 -1.68%
CCOc1ccc(NC(=O)c2cn(C3CCCCC3)c(=O)c3c2c2ccccc2n3C)cc1 3.89%
COc1ccccc1Nc1cc(C(=O)NCCCN(C)C2CCCCC2)c2ccccc2n1 21%
CCN(CC)CCNC(=O)Cn1ncc2c3ccccc3n(Cc3ccccc3C)c2c1=O -5.94%
OC[C@H]1O[C@@H](n2cnc3c(NC4CCCC4)ncnc32)[C@H](O)[C@H]1O -11.3% [at 60.7 µM]
CCN(CCCNC(=O)c1cc2c(=O)n(CC)c3ccccc3c2s1)Cc1ccccc1 -11.1%
COc1ccc(OC)c(NC(=O)CSC2=Nc3ccccc3C3=NC(CC(=O)NCc4ccc(F)cc4)C(=O)N23)c1 (centres undefined) -6.91%
CC1CCCCN1S(=O)(=O)c1ccc(F)c(C(=O)Nc2ccccc2C(F)(F)F)c1 (centres undefined) 15.3%
CCc1cc2c(cc3c(=O)n(CC(=O)N4CCN(c5cc(Cl)ccc5C)CC4)nc(CC)n32)s1 3.78%
CN(C)S(=O)(=O)c1ccc(C(=O)N(Cc2cccnc2)c2nc3c(F)cc(F)cc3s2)cc1 -7.79%
COc1ccc(Cn2cc(C(=O)c3ccc(C)cc3)c(=O)c3cc(OC)c(OC)cc32)cc1 -10.5%
CCOC(=O)c1ccccc1NC(=O)c1nn(-c2ccc(OC)c(Cl)c2)c(=O)c2c1c1ccccc1n2C 22.8%
CCOC(=O)c1cnc2c(C)cc(C)cc2c1Nc1ccc(N2CCOCC2)cc1 -14.4%
CCCCCn1c(CCCNC(=O)c2ccccc2OC)nc2ccccc21 -12.7%
CCN1CCN(c2cc(C)c3cc(NC(=O)c4cc(Cl)ccc4OC)ccc3n2)CC1 -33.9%
CN(Cc1ccccc1)S(=O)(=O)c1ccc(F)c(C(=O)Nc2cccc(Cl)c2Cl)c1 -33.7%
Cc1oc2ncn(CC(C)C)c(=O)c2c1C(=O)N1CCN(c2ccccc2F)CC1 19.9%
COc1ccc(S(=O)(=O)NCc2cccn2Cc2cccc(C)c2)cc1 -13.3%
COC(=O)c1ccccc1NC(=O)c1ccc2c(=O)n3c(nc2c1)CCCCC3 -6.07%
Cc1cc(C)cc(Nc2ncnc3onc(-c4ccc(F)cc4)c23)c1 18.6%
CCOc1cc(C2C(C(=O)OC)=C(C)NC3=C2C(=O)c2ccccc23)ccc1O (centres undefined) -3.7%
COc1ccc(CNc2nc(-c3ccc(Cl)cc3)nn2C(=O)c2ccccc2)cc1 -3.8%
CCOc1ccc(CNC(=O)c2cc(=O)[nH]c3ccc(S(=O)(=O)N4CCCCC4)cc23)cc1 -16.4%
Cc1nn(-c2ccc(N3CCCCC3)nn2)c(C)c1CCC(=O)NCc1ccc(F)cc1 -10.3%
Cc1ccn2c(Nc3ccc4c(c3)OCCO4)c(-c3ccc(C)s3)nc2c1 -21.3%
COc1ccccc1NC(=O)c1cc(C2CC2)nc2c1c(C)nn2-c1ccc(C)cc1 -7.45%
CCOc1ccc(OCC)c(NC(=O)c2cc(C)nc3c2c(C)nn3-c2cccc(Cl)c2C)c1 8.2%
COc1ccc(S(=O)(=O)NCC(c2ccc(N(C)C)cc2)N2CCCC2)cc1 (centres undefined) -12.1%
COc1ccc(NC(=O)C(=O)NCc2ccco2)cc1 -6.52%
CCSc1nnc(NC(=O)c2cc(=O)c3cc(C)c(C)cc3o2)s1 -10.3%
Cc1cc(C)cc(NC(=O)CCS(=O)(=O)c2cc3c4c(c2)CCN4C(=O)CC3)c1 -5.47%
CC(C)Oc1ccc(CNC(=O)C2CCN(c3nc4ccccc4n(C)c3=O)CC2)cc1 -2.14%
Cc1ccc(C(=O)Nc2ccc(C(=O)O)cc2)cc1S(=O)(=O)Nc1ccccc1 -5.39%
Cc1cccn2c(=O)c(C(=O)NC(C)c3ccccc3)cnc12 (centres undefined) -15.7%
Cc1cc(C)c(-c2n[nH]c3c2C(c2ccccc2F)N(CCO)C3=O)c(O)c1 (centres undefined) -12.1%
CCC(Sc1nc2n[nH]c(C)c2c(=N)n1-c1ccccc1Cl)C(=O)N(CC)CC (centres undefined) -7.79%
CCCN(C(=O)Cn1cc(S(=O)(=O)N2CCN(c3ccccc3F)CC2)c2ccccc2c1=O)c1cccc(C)c1 -16.3%
O=c1c(=O)n(Cc2c(F)cccc2Cl)ccn1Cc1ccccc1 -15.9%
Cc1cc(NS(=O)(=O)c2ccc3oc(=O)c4ncn(C)c4c3c2)ccc1Br 8.33%
CCC(=O)Nc1c(C(=O)N2CCN(c3ccc(F)cc3)CC2)oc2ccccc12 -6.14%
Cc1cccc(CSc2nc3ccncc3n2Cc2ccc(C(=O)O)cc2)c1 -11.1%
CCc1ccc(S(=O)(=O)Nc2cc3c(C(=O)OCc4ccccc4)c(C)oc3c3ccccc23)cc1 -22.6%
